Screens (PubChem)
PI4K2A inh – inhibitors of human PI4K2A; AID 1346378; purified PI4K2A, ADP-Glo luminescence, 1 h; hits give low values; 420,000 tested, 0.13% active; activity change, negative = inhibition, % at 76.9 µM; in the data active = activity change below about -50%; inconclusive = mostly about -30% to -49%;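 also: -100% = wells without enzyme as full effect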
Target sequence (Q9BTU6 whole entry, looked up): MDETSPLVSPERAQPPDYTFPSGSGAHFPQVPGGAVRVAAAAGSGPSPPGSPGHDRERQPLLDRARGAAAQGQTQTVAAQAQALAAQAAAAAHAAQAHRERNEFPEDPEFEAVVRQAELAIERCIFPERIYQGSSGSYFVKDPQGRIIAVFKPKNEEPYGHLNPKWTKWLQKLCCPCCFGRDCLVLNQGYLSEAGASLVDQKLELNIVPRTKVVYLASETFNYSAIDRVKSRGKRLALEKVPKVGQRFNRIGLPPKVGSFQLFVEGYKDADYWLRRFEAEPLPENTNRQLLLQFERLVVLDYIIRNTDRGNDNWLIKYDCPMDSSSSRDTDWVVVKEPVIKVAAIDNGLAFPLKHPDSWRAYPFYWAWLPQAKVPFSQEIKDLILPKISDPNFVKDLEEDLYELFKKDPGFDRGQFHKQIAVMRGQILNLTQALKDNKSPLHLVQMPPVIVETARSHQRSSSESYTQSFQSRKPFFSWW
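PI4K2A activity was measured by ADP-Glo luminescence: enzyme (4 ug/mL stock) and phosphatidylinositol (1.2 mM stock) in Tris pH 7.5/MgCl2/EGTA/Triton X-100 buffer were reacted with ATP (300 microM stock) for one hour at ambient temperature.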
KB-3-1 cytotox – kills parental KB-3-1 adenocarcinoma cells | 400,000 tested, 1.4% active | KB-3-1 viability, CellTiter-Glo ATP luminescence, 72 h | Potency, µM (titrated, usually from 46.1 µM), usual class: cytotoxic | AID 1347075; also: potency is read from the fitted curve at half-maximal effect; nearly all actives have a fitted effect of over 60% in size
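Screening of KB-3-1 cells (DMEM, 10% FBS, phenol-red free) ran from lowest to highest compound concentration; after 72 h at 37 °C viability was read luminescently and curves fitted.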
A549 tox – A549 cytotoxicity, counter-screen for Nrf2 inhibitors; A549 ARE-Fluc cells, CellTiter-Fluor viability, 18-24 h; Potency, µM (doses to about 46 µM), for inactives: at the highest dose activity change, negative = cytotoxicity, actives largely listed as inhibitors; 390,000 tested, 0.16% active; also: potency is read from the fitted curve at half-maximal effect
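A549 ARE_Fluc cells in 5% FBS OPTI-MEM were exposed to compounds in concentration-response for 18-24 h at 37 deg C. Viability was read by CellTiter-Fluor fluorescence (Ex 405/Em 525) after 30 min, before the luciferase read.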
KB-V1 MDR tox – kills drug-selected multidrug resistant KB-V1 cells | KB-V1 MDR cells viability, CellTiter-Glo, 72 h | Potency, µM (highest dose often 46.1 µM), most hits filed as cytotoxic | 400,000 tested, 3.4% active | AID 1347076; also: potency is read from the fitted curve at half-maximal effect; nearly all actives have a fitted effect of over 60% in size
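Cytotoxicity via CellTiter-Glo luminescence after 72 h compound exposure at 37 degrees C. Cells: drug-selected KB-V1 line, DMEM phenol-red free plus 10% FBS. Compounds tested at multiple concentrations; normalized data fitted to concentration-effect curves.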
Nrf2 inh – Nrf2 pathway inhibition. A549 ARE-Fluc reporter, luciferase luminescence, 18-24 h. Potency, µM (titrated, usually from 46 µM), for the others: at the highest dose activity change, negative = inhibition, most hits filed as inhibitors. 360,000 tested, 2.1% active; also: potency is read from the fitted curve at half-maximal effect; nearly all actives have a fitted effect of over 60% in size
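Cells were seeded and rested 2 h, then exposed to compounds for 18-24 h. CellTiter-Fluor was read first as a viability measure. BugLite was added 15 min before the final luminescent read of ARE-luciferase activity in A549 cells.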
Giardia killer – kills Giardia lamblia. Giardia lamblia trophozoite viability. activity change, % at 7.66 µM, hits read low. 340,000 tested, 0.15% active. AID 540267; in the data active = activity change below about -80%; inconclusive = between about -30% and that limit;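 also: parasites exposed to compound for two days anaerobically before the ATP read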
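Anaerobic 48 hrs incubation at 37 deg C of 100 trophozoites/well with test compounds; ATPLite 1-Step luminescence, 15-30 min RT, reports cellular ATP as viability.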
* marks the source's active call; other numbers are inactive results; i = inactive; ? = inconclusive; nt = no result given; ! = a repeat was not active; [ ] = dose if it differs, or a comment. Only some compounds are listed: those with a hit (about 5.7% of all), similar ones and a draw of the others. Unless noted, calls follow the shape of the dose curve; as a rule, active = well fitted curve in the direction sought with a large enough effect; inconclusive = small, poorly fitted or top-dose-only effect, or another doubt; inactive = no such curve, though single readings can be large; an effect the other way counts as inactive or inconclusive. Unless noted, % is scaled to controls: 0 for no effect and ±100 for the full control effect.

SMILES	PI4K2A inh	KB-3-1 cytotox	A549 tox	KB-V1 MDR tox	Nrf2 inh	Giardia killer
COc1cc(-c2c(-c3cc(OC)c(OC)c(OC)c3)noc2C)ccc1F	8	0.33µM*!	-6%	0.41µM*	?	15
COC(=O)C[C@H]1c2cc(C(F)(F)F)ccc2S(=O)(=O)N1C(C)C	nt	i	nt	i	nt	nt
Oc1ccc(CNc2ccccc2F)c2cccnc12	-4	21µM*!	-20%	?	?	-2
CCCn1c(SCC(=O)N2CCN(c3ccccc3)CC2)nc2ccccc2c1=O	0	i	-6%	i	11%	3
CCN1CCN(c2cc(C)c3cc(NC(=O)/C=C/c4cccc(Cl)c4)ccc3n2)CC1	0	?	?	?	-5%[9.27 µM]	nt
O=C(Nc1nc2cc3c(cc2s1)OCO3)C1=COCCO1	-13	6.5µM*	-7%	i	?	?
O=C(Nc1cccn(Cc2ccc(F)cc2)c1=O)NC1CCCCC1	1	i	-7%	i	?	-11
COc1cccc(N2CC(O)=C(c3nc4ccccc4s3)C2=N)c1	5	7.3µM*	0%	3.3µM*	?	10
CCOc1cc(/C=N/NC(=O)CN2CCOCC2)ccc1OCc1ccccc1	7	i	?	?	-13%	-2
O=C(CC(NC(=O)c1ccccc1)c1ccccc1)OCc1nc(-c2cccc(Cl)c2)no1 (stereo not given)	nt	?	nt	i	nt	nt
Cc1nn(-c2ccccc2)c(Cl)c1/C=N/NC(N)=O	3	?	6%	2.1µM*	3%	-7
CCC1(C)Cc2c(sc3nc(SC)n(Cc4ccccc4)c(=O)c23)CO1 (stereo not given)	3	i	3%	i	?	13
Cc1cc(C)cc(NC(=O)CN2CCc3cc4c(cc3C2C)OCCCO4)c1 (stereo not given)	-2	i	-17%	i	26µM*	-22
O=C(Nc1ccc(N2CCN(Cc3ccccc3F)CC2)cc1)c1ccc([N+](=O)[O-])o1	-6	?	16µM*	15µM*	23µM*	-96*
CCCCOc1cccc(C(=O)Nc2cccc(-c3nc4ncccc4o3)c2C)c1	0	?	-4%	i	16µM*	nt
O=C(Nc1ccccc1)c1ccc(S(=O)(=O)NCc2ccco2)cc1	2	i	-8%	i	nt	8
Cc1ccc(-c2csc(=S)n2CC(=O)OCC(=O)NC(C)C(C)C)cc1 (stereo not given)	1	i	-3%	16µM*	-23%	12
Cc1cccc(Cn2ncc(Cl)c(Cl)c2=O)c1	15	?	-25%	21µM*	?	-5
Nc1cc(S(=O)(=O)N2CCCCC2)ccc1N1CCCCC1	-1	?	-12%	18µM*	?	-1
CN(C)CCCN1c2ccccc2Sc2ccc(Cl)cc21	1	?	-9%	13µM*!	4%	-4
O=S(Cc1ccccc1)CC(O)(c1ccc(Cl)cc1)c1ccc(Cl)cc1 (stereo not given)	4	?	?	21µM*	?	5
CC(C)(C)c1ccc(NC(=O)N2CCCN(c3ccc([N+](=O)[O-])cn3)CC2)cc1	1	?	?	10µM*	?	6
COc1ccc(/C=N/NC(=O)c2cccnc2)cc1CSc1ccccn1	-24	?	-1%	?	?	-2
CCOc1ccc(NS(=O)(=O)c2ccc(C(=O)N3CCCCCC3)cc2)cc1	0	i	-16%	?	23µM*	0
N#Cc1c(N)n(CCc2ccc(F)cc2)c2nc3ccccc3nc12	-15	i	19%	i	?	0
SMILES	PI4K2A inh	KB-3-1 cytotox	A549 tox	KB-V1 MDR tox	Nrf2 inh	Giardia killer
CC1=C(C(=O)N(C(C)C)C(C)C)CC(CC(=O)NCCc2ccccn2)C(=O)N1CCC1=CCCCC1 (stereo not given)	-1	21µM*	nt	i	nt	nt
CCc1ccc(OCC(=O)Nc2ccc(Cl)c(-c3nc4ncccc4o3)c2)cc1	2	i	-4%	i	?	nt
CCCn1cnc2c(sc3nc4c(cc32)CSC(C)(C)C4)c1=O	4	i	-1%	i	?	10
CCOC(=O)c1c(NC(=O)CSc2cn(CCNC(=O)c3ccc(OC)c(OC)c3)c3ccccc23)sc2c1CCCC2	-4	i	-11%	i	?	nt
CCN(CC)C(=O)CSc1nc(-c2cccs2)cc(-c2cccs2)c1C#N	3	i	-20%	18µM*	18µM*	-7
CCOc1ccc(-n2c(SCC(=O)NN=Cc3ccc(C(=O)O)cc3)nnc2-c2cccnc2)cc1	1	nt	nt	nt	nt	nt
CCC(C)(C)C(=O)N1CCC(C(=O)NC2CCCc3ccccc32)CC1 (stereo not given)	3	nt	nt	nt	nt	nt
CC(=O)Nc1ccc(C(=O)OCC(=O)c2cccc([N+](=O)[O-])c2)cc1	-2	i	0%	i	-5%	-28
CC(C)OC(=O)c1nnn(-c2nonc2N)c1CN1CCc2ccccc2C1	6	i	-4%	6.5µM*	-1%	0
O=C(NC1CCCCN(Cc2cccc(F)c2)C1=O)c1cccc(C(F)(F)F)c1 (stereo not given)	-4	nt	nt	nt	nt	nt
COC(=O)CSc1nnc(COc2cccc3ccccc23)o1	3	i	1%	i	5%	-20
COc1ccc(C2C3=C(CC(C)(C)CC3=O)Nc3cc4c(cc32)OCO4)cc1 (stereo not given)	-1	i	-8%	i	-1%	7
CCN(CC)c1ccc(S(=O)(=O)N2CCCCC2)cc1NC(=O)CSCc1c(C)noc1C	-4	23µM*	-10%	i	?	10
O=[S+]([O-])(NC[C@H]1CCC[C@H](CN[S+](=O)([O-])c2c(F)cccc2F)C1)c1ccc2c(c1)OCCO2	nt	nt	-12%	nt	-15%	nt
COc1ccccc1NC(=O)c1oc2ccccc2c1NC(=O)c1cccc(OC)c1OC	0	12µM*	-1%	?	-3%	nt
Cc1ccc(CN2CCCCC(NC(=O)Cc3cccs3)C2=O)cc1 (stereo not given)	-4	nt	nt	nt	nt	nt
COc1ccc2c(C)c(CC(=O)N3CCN(C(=O)C4COc5ccccc5O4)CC3)c(=O)oc2c1C (stereo not given)	7	i	6%	i	15%	17
